Test [1] in a line: qHTS for Inhibitors of Cell Surface uPA Generation: Validation Assay (AID 493164).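 Note: RAW 264.7 macrophage cells exposed to compound for 18 h.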 A digest of the protocol:
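RAW 264.7, 4000 cells/well, o/n plating; cpd 7-pt 1:5 dilution 2.45 nM–38.3 uM final; 18 h, 37 C/5% CO2; ATP-Lite, 5 s luminescence exposure.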
In general terms: qHTS replaces the single test concentration by a dilution series.

In test [2] the target is Galactokinase (Homo sapiens) (UniProt P51570). Nature of the test: qHTS Validation Assay for Inhibitors of Human Galactokinase (GALK) (AID 493189). A digest of the protocol:
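Compounds were pin-transferred into ATP buffer, then GALK-galactose mix was added (final 5 nM enzyme, 100 uM galactose, 35 uM ATP). After 1 h at room temperature, remaining ATP was measured luminescently.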

Test [3] can be described thus: Validation screen for small molecules that induce DNA re-replication in SW480 colon adenocarcinoma cells (AID 504364). A digest of the protocol:
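Cells are treated 48 hr with test compound, stained 40 min with Hoechst at 37 C, and scanned for nuclear fluorescence; compounds inducing re-replication increase nuclei with elevated intensity.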

Test [4] deals with Peptidyl-prolyl cis-trans isomerase NIMA-interacting 1 (Homo sapiens) (UniProt Q13526). Nature of the test: qHTS Validation Assay to Find Inhibitors of Pin1 (AID 504536; active = well fitted inhibition curve with a large enough effect in the polarisation, with a control signal flat, not every such curve was filed as active; the % refers to the polarisation). The method, boiled down: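 Fluorescence polarization competition: compounds (titration) displace HiFluor-488-labeled Pin1-1b peptide from Pin1 (0.3 uM final) in pH 7.5 HEPES buffer with DTT, 10 min at room temperature; %Activity normalized to no-enzyme wells, curves fitted.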

For test [5], the target named is Phosphoglycerate kinase, glycosomal (Trypanosoma brucei brucei) (UniProt P07378). Nature of the test: qHTS Validation Assay to Find Inhibitors of Phosphoglycerate Kinase (AID 504547). The method, boiled down: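 PGK activity was coupled to GAPDH (100nM final), which generates the unstable substrate 1,3-bisphosphoglycerate in-well. Reactions ran 60 minutes at room temperature in 100mM TEA pH 7.6, 5mM MgCl2, 0.01% Tween-20, then Kinase-Glo Plus luminescence was read.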

The target in test [6] is phosphoglycerate mutase (Leishmania major) (UniProt Q4Q090). The test can be described thus: qHTS Validation Assay to Find Inhibitors of Phosphoglycerate Mutase (AID 504548).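 Note: end-point luminescence from Kinase-GloPlus after the PGAM reaction; series mostly up to about 58 µM.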 The settings on record: Potency: inhibition qHTS. A digest of the protocol:
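Inhibition of L. major PGAM was assessed by Kinase-GloPlus luminescence following a 45-minute room-temperature reaction with enzyme at 1.25nM final.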

The target in test [7] is Ubiquitin carboxyl-terminal hydrolase 1 (Homo sapiens) (UniProt O94782). Nature of the test: Inhibitors of USP1/UAF1: Pilot qHTS (AID 504865).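 Note: rhodamine fluorescence freed from ubiquitin-rhodamine substrate followed over time; top concentration of the series differs between compounds; nearly all actives have a fitted effect of over 35% in size.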 The method, boiled down: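 Kinetic fluorescence assay: 1nM USP1/UAF1, 15 min compound preincubation, then 150nM Ub-Rho; 480/540 nm.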
The nature of test [8]: qHTS for Inhibitors of ATXN expression: Validation of Cytotoxic Assay (AID 588349).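 Note: cells exposed to compound for 72 hr.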 Note: potency is the fitted concentration of half-maximal effect. The method, boiled down: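 HEK293, compound dose series, 72 hr / 37 degrees C; viability via CellTiter Glo (intracellular ATP).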
Test [9] in a line: qHTS for Inhibitors of ATXN expression: Validation (AID 588378). Note: series mostly up to about 57 µM; nearly all actives have a fitted effect of over 75% in size. A digest of the protocol:
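Validation of ATXN2 expression inhibitors uses a cell-based luciferase fusion reporter in HEK293 cells, with 24 h compound exposure and paired viability (fluorescence) and reporter (luminescence) end-point reads.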

Molecules are shown by their SMILES. Records with an inconclusive call do not appear. Active and inactive are the calls of the source. Unless noted, calls come from the whole dose curve; as a rule, active = well fitted curve in the direction sought with a large enough effect; inconclusive = small, poorly fitted or top-dose-only effect, or another doubt; inactive = no such curve, though single readings can be large; an effect the other way counts as inactive or inconclusive.

Sequence of Peptidyl-prolyl cis-trans isomerase NIMA-interacting 1 (Homo sapiens) (Q13526 whole entry, looked up): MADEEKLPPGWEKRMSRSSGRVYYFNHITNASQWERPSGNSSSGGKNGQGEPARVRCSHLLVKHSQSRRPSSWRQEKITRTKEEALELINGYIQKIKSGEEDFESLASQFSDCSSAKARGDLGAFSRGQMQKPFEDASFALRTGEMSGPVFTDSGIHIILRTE
Sequence of phosphoglycerate mutase (Leishmania major) (Q4Q090 1-553): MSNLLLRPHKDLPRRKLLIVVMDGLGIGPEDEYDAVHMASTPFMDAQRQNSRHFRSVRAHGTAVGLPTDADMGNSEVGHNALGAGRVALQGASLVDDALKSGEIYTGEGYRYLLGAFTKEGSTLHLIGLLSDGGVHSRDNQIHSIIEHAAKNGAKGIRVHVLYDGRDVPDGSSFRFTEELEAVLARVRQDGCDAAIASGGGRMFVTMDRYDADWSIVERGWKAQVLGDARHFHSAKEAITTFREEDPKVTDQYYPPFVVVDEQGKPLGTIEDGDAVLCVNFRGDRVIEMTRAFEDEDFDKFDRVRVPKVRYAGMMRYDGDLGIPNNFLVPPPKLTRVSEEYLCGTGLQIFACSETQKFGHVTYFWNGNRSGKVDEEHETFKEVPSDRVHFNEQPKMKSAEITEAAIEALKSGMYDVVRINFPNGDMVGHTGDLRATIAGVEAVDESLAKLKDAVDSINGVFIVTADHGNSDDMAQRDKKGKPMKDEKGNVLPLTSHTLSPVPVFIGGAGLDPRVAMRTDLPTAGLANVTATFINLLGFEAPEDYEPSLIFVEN
Sequence of Ubiquitin carboxyl-terminal hydrolase 1 (Homo sapiens) (O94782 whole entry, looked up): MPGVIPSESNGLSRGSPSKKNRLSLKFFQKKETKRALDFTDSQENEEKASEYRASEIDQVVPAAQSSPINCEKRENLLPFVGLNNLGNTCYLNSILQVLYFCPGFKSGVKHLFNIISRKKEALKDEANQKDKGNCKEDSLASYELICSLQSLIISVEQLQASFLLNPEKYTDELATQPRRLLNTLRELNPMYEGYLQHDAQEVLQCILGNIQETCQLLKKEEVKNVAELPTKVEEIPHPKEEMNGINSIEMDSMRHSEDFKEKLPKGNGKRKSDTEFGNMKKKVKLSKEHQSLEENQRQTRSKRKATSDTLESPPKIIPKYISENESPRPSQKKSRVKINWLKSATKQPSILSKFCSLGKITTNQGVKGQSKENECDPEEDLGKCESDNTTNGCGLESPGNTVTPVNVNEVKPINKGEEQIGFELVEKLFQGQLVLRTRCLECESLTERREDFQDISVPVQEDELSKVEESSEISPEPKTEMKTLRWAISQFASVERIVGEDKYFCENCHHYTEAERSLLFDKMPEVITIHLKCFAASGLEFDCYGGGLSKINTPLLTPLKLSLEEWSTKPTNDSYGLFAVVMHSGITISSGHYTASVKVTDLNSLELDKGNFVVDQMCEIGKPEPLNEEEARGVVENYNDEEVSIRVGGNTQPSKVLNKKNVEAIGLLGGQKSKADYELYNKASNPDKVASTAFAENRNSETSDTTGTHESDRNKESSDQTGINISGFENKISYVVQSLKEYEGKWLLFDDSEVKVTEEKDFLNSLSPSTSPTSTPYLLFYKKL
Sequence of Phosphoglycerate kinase, glycosomal (Trypanosoma brucei brucei) (P07378 whole entry, looked up): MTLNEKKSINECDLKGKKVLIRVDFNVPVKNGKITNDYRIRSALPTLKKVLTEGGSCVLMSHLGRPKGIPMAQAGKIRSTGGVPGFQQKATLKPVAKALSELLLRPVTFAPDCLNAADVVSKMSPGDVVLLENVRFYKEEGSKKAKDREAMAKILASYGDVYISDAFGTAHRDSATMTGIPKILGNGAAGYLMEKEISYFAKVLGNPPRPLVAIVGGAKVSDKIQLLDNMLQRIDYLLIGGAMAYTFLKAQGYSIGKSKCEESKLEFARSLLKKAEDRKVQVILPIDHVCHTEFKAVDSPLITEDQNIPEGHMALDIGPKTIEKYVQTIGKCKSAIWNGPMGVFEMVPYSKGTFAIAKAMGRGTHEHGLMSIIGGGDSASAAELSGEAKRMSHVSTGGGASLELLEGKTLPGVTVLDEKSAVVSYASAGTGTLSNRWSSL
Sequence of Galactokinase (Homo sapiens) (P51570 whole entry, looked up): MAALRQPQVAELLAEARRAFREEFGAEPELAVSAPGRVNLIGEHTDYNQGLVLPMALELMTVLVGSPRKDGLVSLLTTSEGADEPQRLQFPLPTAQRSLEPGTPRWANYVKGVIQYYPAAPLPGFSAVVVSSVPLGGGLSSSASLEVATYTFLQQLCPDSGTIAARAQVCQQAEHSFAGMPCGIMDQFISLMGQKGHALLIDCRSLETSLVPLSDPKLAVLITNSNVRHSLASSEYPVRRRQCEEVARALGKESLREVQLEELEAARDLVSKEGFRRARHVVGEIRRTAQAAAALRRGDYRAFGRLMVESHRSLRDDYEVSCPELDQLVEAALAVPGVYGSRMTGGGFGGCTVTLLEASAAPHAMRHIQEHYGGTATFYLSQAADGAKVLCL

As to `O=C(O)CC1CCCc2ccccc2C1O` (configuration not stated), the call in test [1] was inactive. Further, the Potency result in test [2], in test [3], in test [4], in test [5], in test [6] and in test [7] was “inactive” each time. Further, the Potency entry in [8] and in [9] was “inactive” throughout.
Take `Cc1ccc(C(=O)O[C@H](C(=O)O)[C@@H](OC(=O)c2ccc(C)cc2)C(=O)O)cc1` (tested in a mixture with another compound): the result in test [1] was inactive. Also, the Potency result in [2], in test [3], in [4], in test [5], in test [6] and in test [7] was “inactive” in each case. The Potency entry in test [8] and in [9] was “inactive” each time.
`CC1CN(S(=O)(=O)c2cccc3cnccc23)CCN1` (configuration not stated): in test [1], the call was inactive. Moreover, the Potency entry in [2], in [3], in test [4], in [5], in test [6] and in test [7] was “inactive” in each case. Also, the Potency entry in test [8] and in [9] was “inactive” in each case.
Consider `CC(=O)SCC[N+](C)(C)C`, for which the outcome in test [1] was inactive. The Potency entry in test [2], in [3], in test [4], in test [5], in test [6] and in test [7] was “inactive” in each case. For the same compound, the Potency entry in test [8] was “inactive”.
With `NCCCCCCCCCCN`, the compound was classed as inactive in test [1]. Also, the Potency entry in test [2], in test [3], in test [4], in test [5], in [6] and in test [7] was “inactive” each time.
For the compound `O=c1[nH]c2cc(Cl)c(Cl)cc2[nH]c1=O`, the call in [1] was inactive. For the same compound, the Potency result in test [2], in test [3], in test [4], in test [5], in [6] and in [7] was “inactive” throughout. The Potency entry in test [8] and in test [9] was “inactive” each time.
In the case of `CN1C2CCC1CC(OC(=O)C(O)c1ccccc1)C2` (configuration not stated), the call in test [1] was inactive. Further, the Potency entry in [2], in test [3], in [4], in test [5], in [6] and in [7] was “inactive” throughout. Moreover, the Potency result in test [8] and in [9] was “inactive” in each case.
With `CCN1/C(=C/C(C)=O)Sc2ccc(OC)cc21`, the outcome in test [1] was inactive. Besides, the Potency entry in [2], in test [3], in test [4], in test [5], in [6] and in [7] was “inactive” in each case. In test [8], the Potency result is “inactive”.
On to `Oc1ccc(C2CNCc3sccc32)cc1O` (configuration not stated), for which the result in test [1] was inactive. Further, the Potency result in test [2], in test [3], in test [4], in [5], in [6] and in test [7] was “inactive” in each case.
In the case of `CN1CCc2ccccc2Cc2[nH]c3ccccc3c2CC1`, the compound was classed as inactive in [1]. In addition, the Potency entry in [2], in [3], in [4], in [5], in test [6] and in test [7] was “inactive” throughout. Moreover, the Potency entry in [8] was “inactive”.
For the compound `OC[C@H]1O[C@@H](n2cnc3c(NC4CCCCC4)ncnc32)[C@H](O)[C@@H]1O`, the call in test [1] was inactive. The Potency result in test [2], in [3], in [4], in test [5], in test [6] and in [7] was “inactive” each time. In addition, the Potency result in test [8] is “inactive”.
As for `c1ccc(-c2ccccn2)nc1`, in test [1], the compound was called inactive. Also, the Potency entry in [2], in test [3], in test [4], in test [5], in [6] and in [7] was “inactive” each time. The Potency entry in test [8] and in test [9] was “inactive” in each case.
Take `CN(C)c1ccc(/C=C2\C(=O)Nc3ccccc32)cc1`: the result in test [1] was inactive. Further, the Potency entry in test [2], in test [3], in test [4], in [5], in test [6] and in [7] was “inactive” each time. In [8], the Potency entry was “inactive”.
`CN1CCc2cc(NC(=O)Nc3cccnc3)ccc21`: the result in [1] was inactive. Moreover, the Potency result in [2], in test [3], in test [4], in test [5], in [6] and in [7] was “inactive” each time. For the same compound, the Potency entry in test [8] and in test [9] was “inactive” in each case.
As to `CC1(C)CCC=[N+]1[O-]`, the compound was classed as inactive in test [1]. The Potency entry in test [2], in [3], in [4], in test [5], in [6] and in test [7] was “inactive” each time. Besides, the Potency result in test [8] was “inactive”.
With `CN1[C@@H](CC(=O)c2ccccc2)CCC[C@H]1C[C@H](O)c1ccccc1`, the outcome in test [1] was inactive. In addition, the Potency result in [2], in [3], in [4], in test [5], in [6] and in [7] was “inactive” in each case.
For `NC[C@@H]1O[C@H](C23CC4CC(CC(C4)C2)C3)Cc2c1ccc(O)c2O`, the outcome in test [1] was inactive. Besides, the Potency result in test [2], in [3], in test [4], in [5], in test [6] and in test [7] was “inactive” throughout. In addition, the Potency in test [8] was 31.6 µM (active).
Regarding `COc1ccc(NC(=O)/C=C/c2ccc(Cl)cc2)cc1`, the outcome in test [1] was inactive. Moreover, the Potency result in test [2], in [3] and in test [4] was “inactive” throughout.
For `CN1CCc2cc(O)c(O)cc2C(c2ccccc2)C1` (configuration not stated), in test [1], the outcome was inactive. In addition, the Potency entry in [2], in test [3], in [4], in test [5], in test [6] and in test [7] was “inactive” in each case.
For the compound `CN(C)CCC(c1ccc(Cl)cc1)c1ccccn1` (configuration not stated), the result in test [1] was inactive. Further, the Potency result in test [2], in [3], in [4], in [5], in [6] and in test [7] was “inactive” each time.
Turning to `NCCCCC(=O)O`, the compound was classed as inactive in [1]. The Potency entry in test [2], in test [3], in test [4], in [5], in [6] and in test [7] was “inactive” throughout. Also, the Potency result in test [8] was “inactive”.
With `NCCNC(=O)c1ncsc1-c1cccc(F)c1`, the compound was called inactive in test [1]. Also, the Potency result in test [2], in test [3], in test [4], in test [5], in test [6] and in test [7] was “inactive” each time. The Potency entry in [8] and in test [9] was “inactive” each time.
Consider `N=C(N)SCCc1ccc(CCSC(=N)N)cc1`, for which the outcome in test [1] was inactive. Besides, the Potency result in test [2], in test [3], in test [4], in test [5], in test [6] and in test [7] was “inactive” in each case. For the same compound, the Potency entry in test [8] and in test [9] was “inactive” in each case.
For the compound `C[N+](C)(CCCCCC[N+](C)(C)CCCN1C(=O)c2cccc3cccc(c23)C1=O)CCCN1C(=O)c2cccc3cccc(c23)C1=O`, in test [1], the compound was classed as inactive. Also, the Potency result in [2], in test [3], in test [4], in test [5], in test [6] and in test [7] was “inactive” each time. Moreover, the Potency entry in test [8] and in [9] was “inactive” in each case.
As to `CC(C)(C)c1ccc(S(=O)(=O)/C=C/C#N)cc1`, the compound was classed as inactive in test [1]. Moreover, the Potency entry in test [2], in [3], in [4], in [5], in test [6] and in test [7] was “inactive” each time.
As to `NCCCS(=O)(=O)O`, the compound was called inactive in [1]. Further, the Potency entry in [2], in test [3], in [4], in test [5], in [6] and in test [7] was “inactive” in each case. For the same compound, in test [8], the Potency result was “inactive”.
Turning to `Cn1c(=O)c2[nH]c(-c3ccccc3)nc2n(C)c1=O`, the compound was classed as inactive in test [1]. Moreover, the Potency result in test [2], in test [3], in test [4], in test [5], in test [6] and in test [7] was “inactive” throughout. In addition, the Potency result in test [8] and in [9] was “inactive” each time.

The values above are taken from PubChem BioAssay (NCATS).
